Eleven compounds from ChEMBL document CHEMBL3988442, “University of Dundee, Small-Polar-MMV Screening Library” (2021) can be followed below.

For some of these results: Measured potencies and affinities stand elsewhere.

Holding throughout (design): scale not given: direction of the effect not stated beside the values
Assay [1] deals with Protein translocase subunit SecA (Escherichia coli (strain K12)) (UniProt P10408). Kind of assay: Assay to Identify E. coli SecA ATPase Inhibitors. Format: functional. The settings on record: 30 µM.
For assay [2], the target named is T1, Ubiquitin-activating enzyme e1, putative (Leishmania donovani (strain BPK282A1)) (UniProt E9BSI1).
T1 sequence (whole entry): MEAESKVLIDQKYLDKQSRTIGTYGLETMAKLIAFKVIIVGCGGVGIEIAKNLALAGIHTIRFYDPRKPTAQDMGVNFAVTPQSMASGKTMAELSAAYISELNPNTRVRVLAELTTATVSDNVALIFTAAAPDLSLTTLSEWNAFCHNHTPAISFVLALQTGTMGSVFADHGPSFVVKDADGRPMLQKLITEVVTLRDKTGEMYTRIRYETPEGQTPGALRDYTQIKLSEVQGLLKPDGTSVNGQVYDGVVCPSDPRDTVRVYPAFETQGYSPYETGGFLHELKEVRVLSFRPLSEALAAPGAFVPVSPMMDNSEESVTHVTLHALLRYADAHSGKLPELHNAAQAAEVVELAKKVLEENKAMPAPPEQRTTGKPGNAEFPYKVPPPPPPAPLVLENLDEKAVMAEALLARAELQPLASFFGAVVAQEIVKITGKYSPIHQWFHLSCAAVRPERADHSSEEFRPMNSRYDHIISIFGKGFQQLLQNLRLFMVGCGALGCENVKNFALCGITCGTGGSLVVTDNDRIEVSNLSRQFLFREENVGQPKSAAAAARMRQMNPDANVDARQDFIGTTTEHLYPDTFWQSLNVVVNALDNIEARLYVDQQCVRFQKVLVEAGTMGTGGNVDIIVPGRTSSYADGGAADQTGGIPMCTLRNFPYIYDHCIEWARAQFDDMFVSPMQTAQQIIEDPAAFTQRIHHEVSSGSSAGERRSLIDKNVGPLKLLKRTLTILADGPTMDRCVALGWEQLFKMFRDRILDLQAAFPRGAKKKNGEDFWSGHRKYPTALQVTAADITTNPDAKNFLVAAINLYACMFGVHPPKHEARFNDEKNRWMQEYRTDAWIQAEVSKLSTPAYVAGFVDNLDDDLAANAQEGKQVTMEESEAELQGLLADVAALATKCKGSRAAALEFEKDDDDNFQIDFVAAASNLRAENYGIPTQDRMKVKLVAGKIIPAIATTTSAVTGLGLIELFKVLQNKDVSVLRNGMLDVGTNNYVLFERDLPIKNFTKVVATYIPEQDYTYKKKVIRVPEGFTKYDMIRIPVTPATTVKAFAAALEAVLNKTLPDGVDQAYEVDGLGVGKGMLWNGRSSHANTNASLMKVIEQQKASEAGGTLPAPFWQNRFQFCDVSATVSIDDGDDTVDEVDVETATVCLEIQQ
The assay can be described thus: Leishmania donovani Ubiquitin Activating Enzyme (LdE1). Format: functional. The settings on record: 30 µM.

The target in assay [3] is AMP-activated protein kinase, AMPK (Homo sapiens) (UniProt P54646+O43741+P54619+Q9UGJ0+Q9Y478+Q13131+Q9UGI9). The assay can be described thus: AMP-dependent Kinase enzyme assay. An in vitro enzyme assay that detects ADP turnover that is directly proportional to AMPK activity. This uses naive AMPK that is activated during the assay with MK-8722. The settings on record: 30 µM. Format: functional.

Assay [4] addresses Sialic acid-binding Ig-like lectin 9 (Homo sapiens) (UniProt Q9Y336). The assay can be described thus: Hs-Siglec9 ALPHAscreen SOP 20170721. The following applies: 10 µM.
The subject of the next assay is Trypanosoma cruzi. The assay can be described thus: Trypanosoma cruzi phosphomannomutase and mannose-1-phosphate guanylyltransferase assay. Format: functional. The following applies: 10 µM.
Assay [5] has as its target T2, Arginase-2, mitochondrial (Homo sapiens) (UniProt P78540).
T2 sequence (whole entry): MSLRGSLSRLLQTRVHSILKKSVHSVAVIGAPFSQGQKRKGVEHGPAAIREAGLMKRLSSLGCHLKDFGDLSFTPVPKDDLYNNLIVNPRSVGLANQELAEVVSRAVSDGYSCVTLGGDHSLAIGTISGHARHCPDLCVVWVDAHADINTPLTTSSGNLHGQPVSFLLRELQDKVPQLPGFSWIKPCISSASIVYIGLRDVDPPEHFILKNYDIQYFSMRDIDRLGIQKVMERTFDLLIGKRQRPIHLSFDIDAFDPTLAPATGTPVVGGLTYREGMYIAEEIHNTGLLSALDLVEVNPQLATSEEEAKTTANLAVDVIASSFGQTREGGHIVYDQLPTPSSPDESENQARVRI
Kind of assay: in vitro enzyme assay to detect the production of urea directly proportional to the activity of Arginase II. Also: in the data most compounds retested in dose-response had high values. It is filed as functional. The following applies: 33.3 µM.

For assay [6], the target named is T3, Proteasome subunit beta (Trypanosoma cruzi) (UniProt O96673).
T3 sequence (whole entry): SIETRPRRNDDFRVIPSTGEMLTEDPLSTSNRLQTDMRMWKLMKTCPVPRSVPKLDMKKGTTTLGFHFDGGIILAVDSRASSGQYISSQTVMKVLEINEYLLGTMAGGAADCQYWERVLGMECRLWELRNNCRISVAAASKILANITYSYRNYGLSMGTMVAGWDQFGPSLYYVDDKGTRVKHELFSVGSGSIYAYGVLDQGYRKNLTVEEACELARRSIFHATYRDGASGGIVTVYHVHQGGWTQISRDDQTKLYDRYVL
The assay can be described thus: Trypanosoma cruzi proteasome chymotrypsin-like activity (TcProtChymo) assay. Also: in the data most compounds retested in dose-response had high values. The settings on record: 9.37 µM. Format: functional.

The species named for the next assay is Homo sapiens. The assay can be described thus: To identify inhibition of the IFN signalling (Jak-Stat) pathway via expression of an eGFP reporter gene under the control of an IFN-stimulated response element (ISRE) containing MxA promoter. Format: functional. The following applies: 30 µM. For orientation: A reporter such as luciferase makes a cellular process visible.

Assay [7] concerns the target T4, Tyrosyl-tRNA synthetase, putative (Trypanosoma cruzi (strain CL Brener)) (UniProt Q4DSP6).
T4 sequence (whole entry): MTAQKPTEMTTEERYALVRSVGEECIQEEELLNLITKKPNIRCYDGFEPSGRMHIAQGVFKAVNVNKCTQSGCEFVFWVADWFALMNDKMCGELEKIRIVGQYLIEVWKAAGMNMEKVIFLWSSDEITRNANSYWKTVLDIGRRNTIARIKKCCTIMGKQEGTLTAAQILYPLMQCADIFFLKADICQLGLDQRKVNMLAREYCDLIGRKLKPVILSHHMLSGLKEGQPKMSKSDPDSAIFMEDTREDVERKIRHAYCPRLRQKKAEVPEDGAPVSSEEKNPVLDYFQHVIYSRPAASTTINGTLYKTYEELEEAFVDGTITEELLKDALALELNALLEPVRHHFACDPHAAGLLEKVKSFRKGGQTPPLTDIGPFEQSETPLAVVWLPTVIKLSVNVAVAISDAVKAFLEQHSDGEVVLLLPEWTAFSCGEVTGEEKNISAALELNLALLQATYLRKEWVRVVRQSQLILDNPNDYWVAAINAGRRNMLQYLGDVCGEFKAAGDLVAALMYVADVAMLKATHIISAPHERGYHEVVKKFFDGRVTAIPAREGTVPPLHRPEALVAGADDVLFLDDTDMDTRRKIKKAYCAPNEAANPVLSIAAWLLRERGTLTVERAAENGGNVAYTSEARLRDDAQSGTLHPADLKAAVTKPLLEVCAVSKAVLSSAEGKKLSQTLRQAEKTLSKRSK
Kind of assay: Trypanosoma cruzi tyrosyl tRNA synthetase (TcYRS) _High Tyrosine SOP. Also: in the data most compounds retested in dose-response had high values. Format: functional. The settings on record: 30 µM.

The target of assay [8] is T4, Tyrosyl-tRNA synthetase, putative (Trypanosoma cruzi (strain CL Brener)). Kind of assay: Trypanosoma cruzi tyrosyl tRNA synthetase (TcYRS) SOP. It is filed as functional. The settings on record: 30 µM.
Assay [9] addresses Chromo domain-containing protein 1 (Saccharomyces cerevisiae (strain ATCC 204508 / S288c) (Baker's yeast)) (UniProt P32657). The assay can be described thus: ScCHD-1 Enzyme Inhibition Assay. Also: in the data most compounds retested in dose-response had high values. Format: functional. The settings on record: 30 µM.

Protein translocase subunit SecA (Escherichia coli (strain K12)), sequence (P10408 whole entry): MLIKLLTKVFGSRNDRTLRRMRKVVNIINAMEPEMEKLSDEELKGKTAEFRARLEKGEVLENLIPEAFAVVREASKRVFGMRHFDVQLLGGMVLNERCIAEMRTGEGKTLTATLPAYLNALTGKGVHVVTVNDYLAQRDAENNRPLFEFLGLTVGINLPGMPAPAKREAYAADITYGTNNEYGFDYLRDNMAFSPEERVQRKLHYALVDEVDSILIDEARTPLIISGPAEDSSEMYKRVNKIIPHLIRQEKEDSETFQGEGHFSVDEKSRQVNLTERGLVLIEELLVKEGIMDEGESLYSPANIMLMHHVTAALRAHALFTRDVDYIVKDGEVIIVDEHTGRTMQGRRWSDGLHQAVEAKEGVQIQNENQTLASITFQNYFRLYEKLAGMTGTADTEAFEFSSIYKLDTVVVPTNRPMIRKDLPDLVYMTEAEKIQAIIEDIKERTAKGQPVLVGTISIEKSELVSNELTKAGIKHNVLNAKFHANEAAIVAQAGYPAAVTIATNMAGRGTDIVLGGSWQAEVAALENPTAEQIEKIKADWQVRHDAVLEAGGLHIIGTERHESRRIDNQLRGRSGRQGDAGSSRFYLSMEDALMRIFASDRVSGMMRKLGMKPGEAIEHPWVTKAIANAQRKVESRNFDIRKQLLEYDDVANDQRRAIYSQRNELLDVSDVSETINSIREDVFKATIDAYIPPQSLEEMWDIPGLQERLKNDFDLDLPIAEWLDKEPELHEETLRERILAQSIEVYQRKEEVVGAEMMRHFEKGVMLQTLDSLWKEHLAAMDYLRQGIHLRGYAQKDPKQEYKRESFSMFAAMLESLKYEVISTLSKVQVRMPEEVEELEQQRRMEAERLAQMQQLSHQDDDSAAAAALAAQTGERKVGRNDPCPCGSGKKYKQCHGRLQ
Chromo domain-containing protein 1 (Saccharomyces cerevisiae (strain ATCC 204508 / S288c) (Baker's yeast)), sequence (P32657 whole entry, the tested form may be a part): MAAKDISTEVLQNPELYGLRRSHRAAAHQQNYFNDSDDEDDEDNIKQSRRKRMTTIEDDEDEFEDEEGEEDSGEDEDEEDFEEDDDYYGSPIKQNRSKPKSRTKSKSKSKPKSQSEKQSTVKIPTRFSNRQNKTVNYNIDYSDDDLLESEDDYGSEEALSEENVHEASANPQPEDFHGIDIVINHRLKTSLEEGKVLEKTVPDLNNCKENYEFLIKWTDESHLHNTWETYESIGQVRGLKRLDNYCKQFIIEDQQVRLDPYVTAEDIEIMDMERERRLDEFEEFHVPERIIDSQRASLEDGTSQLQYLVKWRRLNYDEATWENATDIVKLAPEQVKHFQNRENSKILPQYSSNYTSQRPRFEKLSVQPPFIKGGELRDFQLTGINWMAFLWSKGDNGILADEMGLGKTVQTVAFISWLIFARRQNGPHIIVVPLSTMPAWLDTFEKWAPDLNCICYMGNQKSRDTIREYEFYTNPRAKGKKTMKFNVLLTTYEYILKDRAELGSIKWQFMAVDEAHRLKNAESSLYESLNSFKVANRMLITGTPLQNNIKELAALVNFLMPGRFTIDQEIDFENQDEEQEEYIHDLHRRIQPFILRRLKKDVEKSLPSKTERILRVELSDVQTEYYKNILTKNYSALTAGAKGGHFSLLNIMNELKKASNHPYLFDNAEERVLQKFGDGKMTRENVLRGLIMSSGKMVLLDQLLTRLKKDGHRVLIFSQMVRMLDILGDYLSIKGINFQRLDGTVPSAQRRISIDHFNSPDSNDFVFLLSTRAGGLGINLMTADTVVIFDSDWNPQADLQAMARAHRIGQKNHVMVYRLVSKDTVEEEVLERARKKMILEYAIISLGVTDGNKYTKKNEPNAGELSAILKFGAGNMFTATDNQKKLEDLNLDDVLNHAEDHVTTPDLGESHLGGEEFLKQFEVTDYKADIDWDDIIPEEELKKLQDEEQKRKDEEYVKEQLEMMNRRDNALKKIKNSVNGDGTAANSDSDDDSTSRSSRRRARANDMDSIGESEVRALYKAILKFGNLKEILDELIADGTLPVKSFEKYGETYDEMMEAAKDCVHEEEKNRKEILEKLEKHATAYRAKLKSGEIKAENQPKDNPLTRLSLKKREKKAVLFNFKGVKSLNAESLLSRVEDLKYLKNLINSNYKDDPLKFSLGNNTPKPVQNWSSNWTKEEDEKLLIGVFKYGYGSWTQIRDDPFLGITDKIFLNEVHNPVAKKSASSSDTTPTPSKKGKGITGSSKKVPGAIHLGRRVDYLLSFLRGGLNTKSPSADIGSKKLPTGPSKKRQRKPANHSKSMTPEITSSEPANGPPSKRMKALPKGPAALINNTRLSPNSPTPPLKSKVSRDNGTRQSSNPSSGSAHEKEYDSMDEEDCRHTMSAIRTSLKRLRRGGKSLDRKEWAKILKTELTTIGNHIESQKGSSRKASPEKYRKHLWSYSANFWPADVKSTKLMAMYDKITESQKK
Sialic acid-binding Ig-like lectin 9 (Homo sapiens), sequence (Q9Y336 whole entry): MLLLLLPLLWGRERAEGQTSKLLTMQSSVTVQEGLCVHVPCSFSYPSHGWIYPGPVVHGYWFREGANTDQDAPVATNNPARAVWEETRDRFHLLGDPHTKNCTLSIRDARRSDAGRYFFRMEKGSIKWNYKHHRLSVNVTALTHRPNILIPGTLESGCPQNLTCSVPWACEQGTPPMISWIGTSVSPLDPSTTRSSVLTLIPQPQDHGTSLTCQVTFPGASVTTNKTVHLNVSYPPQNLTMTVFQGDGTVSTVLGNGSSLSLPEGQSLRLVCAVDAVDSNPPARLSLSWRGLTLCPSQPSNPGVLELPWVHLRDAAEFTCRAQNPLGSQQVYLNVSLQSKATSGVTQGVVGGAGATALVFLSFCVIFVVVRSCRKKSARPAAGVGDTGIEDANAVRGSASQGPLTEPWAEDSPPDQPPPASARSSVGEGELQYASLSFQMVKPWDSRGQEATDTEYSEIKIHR

For `CCOC(CC)C(=O)NCCC(=O)N1CCN(c2ccccn2)CC1` (stereo unspecified), the Percent Effect is -3.95% in assay [1]; 2.63% in assay [2]; 4.4% in [3]; 4.32% in [4]; 3.99% with Trypanosoma cruzi; -8.28% in assay [5]. Besides, the Percent Effect was 6.23% in assay [6]; -5.03% in the assay listed under Homo sapiens; 2.13% in assay [7]; 5.2% in [8]; 0.201% in assay [9].
Turning to `CC(=O)N1CCN(C(=O)NCc2csc(Br)c2)CC1`, the Percent Effect in assay [1] is -7.09%; in [2], 2.7%; in assay [3], 4.94%; in assay [4], 5.56%; with Trypanosoma cruzi it was 0.0929%; in [5] it was -0.554%. Moreover, the Percent Effect in [6] is -3.77%; in the assay filed under Homo sapiens, 6.02%; in assay [7], 7.92%; in assay [8] it was 1.22%; in assay [9], -0.334%.
As for `CN(C)c1cc(C(=O)NCCc2nnc(-c3ccco3)[nH]2)ccn1`, the Percent Effect was -2.63% in assay [1]; 2.63% in assay [2]; 0.765% in assay [3]; -1.33% in [4]; -2.63% in the assay on Trypanosoma cruzi; -4.73% in [5]. Besides, the Percent Effect in assay [6] was 5.46%; in the assay listed under Homo sapiens, 0.0854%; in [7], 4.25%; in assay [8] it was 10.4%; in [9], -3.29%.
For the compound `CC(C)c1csc(C2CCCN(C(=O)c3ncccn3)C2)n1` (stereo unspecified), the Percent Effect in assay [1] is -4.12%; in [2], -2.7%; in assay [3] it was 4.03%; in assay [4], -10.4%; with Trypanosoma cruzi, -4.99%; in [5], -0.744%. Also, the Percent Effect in [6] is 3.69%; in the assay listed under Homo sapiens, 7.7%; in assay [7], -3.23%; in assay [8] it was -3.7%; in assay [9], -2.9%.
`Cc1nn(C)c(C)c1C1CCCN1Cc1noc(C2CC2)n1` (stereo unspecified): the Percent Effect in assay [1] was 2%; in [2] it was 15.8%; in [3], -5.38%; in assay [4], -11.5%; with Trypanosoma cruzi it was -8.87%; in assay [5], 3.96%. Further, the Percent Effect in [6] was 15.5%; in the assay filed under Homo sapiens, 8.86%; in assay [7] it was 8.37%; in [8], 6.17%; in assay [9], -6.57%.
As for `Cn1ncc2c(=O)[nH]c(CN3CCCC3c3cccs3)nc21` (stereo unspecified), the Percent Effect in assay [1] was -2.36%; in assay [2], 20.2%; in assay [3], -1.76%; in assay [4], -3.9%; with Trypanosoma cruzi, -5.38%; in [5] it was 1.14%. Further, the Percent Effect in [6] was 5.32%; in the assay filed under Homo sapiens, 15.9%; in [7], 7.39%; in [8] it was 11.4%; in [9] it was -5.13%.
In the case of `O=c1oc(-c2ccc(F)cc2)nn1CN1CCN(C2CCCC2)CC1`, the Percent Effect in assay [1] was -3.25%; in [2], 18.2%; in assay [3], 2.12%; in assay [4] it was -0.647%; in the assay on Trypanosoma cruzi, -2.25%; in [5], -3.56%. In addition, the Percent Effect in assay [6] was 7.6%; in the assay filed under Homo sapiens, -3.58%; in assay [7] it was 9.71%; in [8] it was 19.5%; in assay [9], -6.38%.
On to `c1nc(N2CCCCC2Cn2cncn2)c2ccsc2n1` (stereo unspecified), for which the Percent Effect in assay [1] is -6.19%; in assay [2], 16%; in assay [3] it was -6.98%; in [4] it was 35.1%; in the assay on Trypanosoma cruzi, 11.6%; in [5] it was 25.5%. Also, the Percent Effect in [6] was 9.59%; in the assay filed under Homo sapiens, 16.8%; in assay [7], 3.83%; in assay [8], 13.6%; in [9], -9.92%.
Turning to `Cc1noc(C)c1CN1CC2(CCN(C(=O)c3cscn3)CC2)CC1=O`, the Percent Effect in [1] is -5.65%; in assay [2], 10.4%; in [3], 0.445%; in [4], 16.6%; in the assay with Trypanosoma cruzi, 5.01%; in [5], -5.52%. The Percent Effect in assay [6] is 14.1%; in the assay filed under Homo sapiens, 0.0432%; in assay [7] it was 6.45%; in assay [8], 11.1%; in assay [9], -2.57%.
On to `CC(C)NC(=O)N1CCN(S(=O)(=O)C2CC2)CC2(CNC(=O)C2)C1` (stereo unspecified), for which the Percent Effect in assay [1] was -6.38%; in assay [2], 18.2%; in [3], 0.68%; in assay [4], 2.04%; with Trypanosoma cruzi it was 4.63%; in assay [5] it was 0.645%. Also, the Percent Effect in assay [6] is 7.66%; in the assay listed under Homo sapiens it was 9.81%; in assay [7], 2.12%; in assay [8], 11.5%; in assay [9], -5.37%.
For `O=C(CC1CC1)NCc1cn2c(n1)CN(CC1CC1)CC2`, the Percent Effect in [1] is -3.1%; in assay [2] it was 13.3%; in assay [3], 16.6%; in assay [4], -9.15%; with Trypanosoma cruzi, -3.54%; in assay [5], 1.63%. Moreover, the Percent Effect in assay [6] is 10.7%; in the assay filed under Homo sapiens it was 3.1%; in assay [7] it was -3.19%; in assay [8] it was 8.97%; in assay [9], -5.22%.
